Our source for the INHIBITION values is ChEMBL document CHEMBL4513216, “Probing the Open Global Health Chemical Diversity Library for Multistage-Active Starting Points for Next-Generation Antimalarials” (ACS Infect Dis, 2020).

Screen size: about 69,000 compounds; about 8,600 (12%) showed an effect of 50% or more. The sample as a whole holds a higher share of strong results than the screen did.

In the test the test system is Plasmodium berghei. The test is described as follows: Screen against P. berghei liver stage (PbLuc), transformed with Luciferase, at 10uM. Conditions: tested at 10 uM. The test is classed as functional, HepG2.
As to `Cc1ccc(CNc2nc(O)cc(C3CC(=O)N(C)C3)n2)cc1` (stereo unspecified), the INHIBITION is given as -16.5%.
For `CCNC(=O)C1(Cc2cc(-c3ccccc3)no2)CCCN(C(C)C)C1` (stereo unspecified), the INHIBITION was 4.41%.
For the compound `CN(CCS(C)(=O)=O)C1CCCN(Cc2noc(C3CC3)n2)C1` (stereo unspecified), the INHIBITION was 47.3%.
The same measure for `NC(=O)Cn1ccnc1C1CCCN(Cc2ccccc2OC(F)F)C1` (stereo unspecified): 46.4%.
Under `CC(Cc1ccccc1F)NC(=O)CCC1=NC(=C2N=CN=N2)NO1` (stereo unspecified) stands 60.4%; under `O=C1NCCCC1NC(=O)C1(c2cccc(Cl)c2)CCC1` (stereo unspecified), -2.27%; under `N#Cc1cnc(NCc2cccc(C(=O)N3CCCC3)c2)c(Cl)c1`, 57.5%.
The same measure for `CCN(CC(=O)NC)C(=O)c1sc(Cc2ccccc2)nc1C`: -16%; for `CN(C1CCCC1)C(C)(C)C(=O)NCCNC(N)=O`: 32.2%.
Consider `COc1cc(Cl)cc(CN2CCCC(N3CCOCC3)C2)c1OC` (stereo unspecified), for which the INHIBITION worked out at 15.7%.
On to `COc1ccccc1CNc1c(O)c(=O)c1=O`, for which the INHIBITION came out at 21.7%.
On to `COc1ccc(-n2ccc(C(=O)NCCN3CCCCC3C)n2)cc1` (stereo unspecified), for which the INHIBITION came out at 44.8%.
With `COc1ccc(CC2CN(C3CCSCC3)CCO2)cc1` (stereo unspecified), the INHIBITION was 35.4%.
Under `Cc1cc(C)n(C2CN(c3nc(N)nc4c3CCCC4)C2)n1` stands 34.1%; under `CC(=O)NC1CCN(c2cnc(C3CCNCC3)cn2)CC1`, 18.3%.
Under `CCc1nc(C2CCCN(C(=O)c3ccccc3F)C2)no1` (stereo unspecified) stands 60.5%.
Under `O=C(CCSc1ccccc1F)NCc1cccnc1` stands -0.514%; under `C=CNC(=O)c1nnc2ccc(N3CCOCC3)cc2n1`, 11%; under `CCc1nc(C2CCCN(C(=O)c3cnn(CC)c3)C2)no1` (stereo unspecified), -8.69%.
On to `Cc1ccc(-c2cccc(N3CCC(NC4CCOCC4)CC3)c2)cc1`, for which the INHIBITION was 39.3%.
Under `COCCOCCNC(=O)c1ccc(N2CCC(C)=N2)cc1` stands 50.1%.
Under `COc1ncccc1NC(=O)N1CCCC(CNC(=O)OC(C)(C)C)C1` (stereo unspecified) stands 57.7%.
The same measure for `COCCN1C(=O)CC(c2cccnc2)C12CCN(C)CC2` (stereo unspecified): 27.6%; for `COc1ccc(CN2CC(O)CN(C(=O)CC(C)C)CC2=O)cc1` (stereo unspecified): 19.2%; for `CCNc1ncc(C(=O)N(C)Cc2nc3ccccc3n2C)cn1`: 16.2%.
`Cc1csc(N2CCCN(C(=O)CCNc3ncccn3)CC2)n1`: the INHIBITION was 7.12%.
For `COCCOC1CCN(C(C(=O)O)c2ccc3c(c2)OCO3)CC1` (stereo unspecified), the INHIBITION was found to be 14.9%.
With `O=C(NCc1cccnc1-n1cncn1)C1CC2(CCNCC2)CN1` (stereo unspecified), the INHIBITION is 20.2%.
Under `CN(Cc1ccnc2ccccc12)C1CCS(=O)(=O)C1` (stereo unspecified) stands 45.2%.
The same measure for `Cc1cc(CN2CC[C@H]3OCC[C@@]3(C(=O)NC(C)C)C2)no1`: 6.32%; for `Cc1nnc(C[C@@H]2COC[C@H]3CN(C(=O)C4=CCCC4)C[C@@H]23)o1`: 36.4%; for `O=C(CNC(=O)c1cnccn1)Nc1ncc[nH]1`: 71.2%.
For `NCCN1C(=O)CC[C@H]2CN(Cc3ccc4occc4c3)CC[C@H]21`, the INHIBITION turned out to be 30.3%.
Under `CC(C)(O)CN1CCN(C(=O)c2ccc(Cl)c3cccnc23)CC1` stands 36.9%; under `CC1CN(C(=O)CN(Cc2ccccc2Cl)C2CCCC2)CCO1` (stereo unspecified), -0.219%; under `Cc1ccnc(OCC(=O)N2CCN(c3ncccn3)CC2)n1`, -17.8%.
The same measure for `COCc1ccccc1C(=O)OCc1noc(C)n1`: 9.63%; for `Cc1noc(NC(=O)c2ccc(F)cc2)n1`: 25.1%.
The same measure for `CS(=O)(=O)N1CCCC12CCCN(C(=O)c1ccc3[nH]ccc3c1)C2` (stereo unspecified): 57.9%; for `CCSCc1csc(-c2ccc(S(C)(=O)=O)cc2)n1`: -35.8%.
For the compound `CSC1(CNc2ncc(Br)cn2)CCOCC1`, the INHIBITION is on record as 45.7%.
The same measure for `CCN(CC)S(=O)(=O)c1cccc(C(=O)N(C)Cc2ccsc2)c1`: -61.4%; for `Nc1cnc(-c2cccc3c2CCNC3)cn1`: -0.178%.
Under `O=C(Cn1cc(Cl)cn1)N1CCNC1=O` stands 45.9%.
As for `CN(Cc1ccncc1)C1CCC[C@@H]2CN(c3ncccn3)C[C@H]12` (stereo partly specified), the INHIBITION came out at -22.7%.
Under `Cc1cc(CN(C)CC2(O)CCCN(CCC3CCCCC3)C2=O)no1` (stereo unspecified) stands 32.3%; under `CC(C)C(=O)N1CCC(C)(c2cc(O)[nH]n2)CC1`, -4.87%; under `Cc1ccc(N2C[C@H]3CCC[C@@H](CN4CCOCC4)[C@H]3C2)nn1`, 61.9%.
For `O=c1[nH]c(COc2cccc(F)c2)nc2c1CCNC2`, the INHIBITION turned out to be 15.8%.
Under `CCCc1ccc(C(C)Nc2ncnc3c2CCNC3)cc1` (stereo unspecified) stands 74.7%; under `Cn1ccnc1CN1CCCN(C(=O)c2ccc3ccccc3c2)CC1`, 27.8%; under `c1ccc(Cn2cccn2)c(CNCC2CNc3ccnn3C2)c1` (stereo unspecified), 45.8%.
Take `CC1N(C)C(=O)COC12CCN(Cc1nccs1)CC2` (stereo unspecified): the INHIBITION stood at 69.7%.
`O=C(O)CSc1nc(-c2ccc3c(c2)CCC3)n[nH]1`: the INHIBITION worked out at 11.4%.
Under `CCS(=O)(=O)N1C[C@@H](OCc2cccnc2)[C@H]2OCCC[C@H]21` stands 44.9%; under `Cc1nn(C)c(C)c1CC(=O)NCc1cccnc1OC1CCCC1`, 29.8%.
For the compound `CCN(CC)CC(=O)N1CCN(c2nc(C)cc(OC)n2)CC1`, the INHIBITION is given as 2.54%.
As for `O=C(NCc1ccco1)[C@@H]1CC[C@@H]2[C@@H](CCN2Cc2ccc(F)cc2)O1`, the INHIBITION is 5.87%.
Turning to `CSc1nccc(N2CCC(NCCN3CCOCC3)CC2)n1`, the INHIBITION worked out at 53.6%.
The same measure for `Cc1ccoc1C(=O)N1CC[C@@H]2CN(C3CCOCC3)CCO[C@@H]2C1`: 4.98%.
Under `CNC(=O)[C@@H]1C[C@H](n2cc(-c3ccc(CN4CC=CC4)cc3)nn2)CN1` stands 41.2%.
Under `N#Cc1ccccc1CN1C[C@H]2CC[C@@H](C1)N(CC1CCC1)C2=O` stands 42.6%; under `CCS(=O)(=O)N1CCc2ccc(NC(=O)Nc3cccc(C)c3)cc21`, 85%.
With `COc1cccc(CNCc2nnc3n2CC(C(F)(F)F)CC3)c1` (stereo unspecified), the INHIBITION is 45.1%.
The same measure for `CC(C)(C)NCc1ccc(OCc2ccc3c(c2)OCCO3)cc1`: -47.8%.
The same measure for `Cc1n[nH]c(C)c1Sc1ccccc1NC(=O)N1CCCC(C(N)=O)C1` (stereo unspecified): -24%; for `CC(C)Cn1cnc2ccc(NC(=O)CCCn3cccn3)cc2c1=O`: 13.2%.
As to `COCC1CN(c2ccc(C)nn2)Cc2cnn(CC3CCOCC3)c21` (stereo unspecified), the INHIBITION is 13.6%.
`COc1ccc(OC)c(CN(C)c2ncc(S(N)(=O)=O)s2)c1`: the INHIBITION is recorded as -54.4%.
Under `Cc1ncsc1CCC(=O)N1CCn2cccc2C1c1cccnc1` (stereo unspecified) stands 59.1%.
The same measure for `CN(C)CCCNC(=O)c1ccc(Cl)cc1Cl`: 16%.
